Only some compounds are listed: those with a hit (about 2.4% of all), similar ones and a draw of the others.
D2 ag-1 – Beta-Arrestin HTS for Positive Allosteric Modulators of the Human D2 Dopamine Receptor: Agonists | DiscoveRx PathHunter D2 beta-arrestin, luminescence, 90 min; 100% = 57 uM dopamine signal | activation, % (test concentration not listed) | 360,000 compounds, 0.084% hits; in the data active = activation above about 40%; inconclusive = between about 15% and that limit
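Agonist mode: compounds alone added to overnight-plated D2 PathHunter cells for 90 min at 37 C, with 57 uM final dopamine (EC100) defining full response. Beta-arrestin recruitment detected by chemiluminescent reagent, read after 1 h at ambient temperature.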
D2 antagonist – HTS Assay for Allosteric Antagonists of the Human D2 Dopamine Receptor: Primary Screen for Antagonists. D(2) dopamine receptor (Homo sapiens), P14416. HEK293 TREx D2 cells, calcium flux, dopamine EC80. inhibition, % at 10 µM. 340,000 compounds, 2% hits. AID 485344, 2010; in the data active = inhibition above about 30%; inactive = below that, where a call was filed
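Read-out: kinetic calcium fluorescence (1 cycle/s) in inducible HEK293 T-REx D2 cells after an EC80 dopamine addition that followed 180 s compound preincubation. Loss of the dopamine response indicates antagonism.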
D2 PAM-1 – HTS Assay for Positive Allosteric Modulators of the Human D2 Dopamine Receptor: Primary Screen for Potentiators | D(2) dopamine receptor (Homo sapiens), P14416 | HEK293 T-REx D2, calcium flux, EC20 dopamine potentiation | potentiation, % at 10 µM | 340,000 compounds, 0.34% hits | AID 485347, 2010;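 active = potentiation over 3 SD above the plate norm, cut at about 30% in these data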
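Using a no-wash calcium dye in inducible, force-coupled HEK293 Trex cells expressing D2, we tracked fluorescence each second for 180 s after compound, then for 180 s after EC20 dopamine to detect augmented signalling.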
D2 PAM-2 – Beta-Arrestin HTS for Positive Allosteric Modulators of the Human D2 Dopamine Receptor: Potentiators; 360,000 compounds, 0.23% hits; potentiation, % (test concentration not listed); DiscoveRx D2 beta-arrestin cells, luminescence, 90 min; 100% = 57 uM dopamine signal; in the data active = potentiation above about 50%; inconclusive = mostly about 30% to 49%
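D2 cells co-treated with compound plus 50 nM dopamine (EC20) for 90 min at 37 deg C to detect potentiation. Beta-arrestin recruitment was read as enzyme-fragment luminescence after 1 h at ambient temperature. Full response was set by 57 uM dopamine.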
D2 ag-2 – HTS Assay for Allosteric Agonists of the Human D2 Dopamine Receptor: Primary Screen for Agonists; HEK293 T-REx D2 cells, calcium flux agonist mode; activation, % at 2 µM; 340,000 compounds, 0.53% hits; AID 485358, 2010;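 active = activation over 3 SD above normal in the single-dose calcium agonist read, cut at about 30% in these data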
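Calcium-flux readout, 1 cycle/sec over 180 s following compound pin transfer, in inducible HEK293 Trex D2 cells (force-coupled); dopamine controls included. Positive calcium responses during this window marked compounds as potential agonists.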
D3 arrestin ag – qHTS of D3 Dopamine Receptor Agonist: D3 Dopamine Receptor B-arrestin Agonist Confirmatory Assay; shares compounds with D2 ag-2; DiscoveRx D3 beta-arrestin cells, luminescence, 90 min; Potency, µM (doses to about 76.9 µM), hits mostly activators; 2,300 compounds, 4% hits; also: nearly all actives have a fitted effect of over 70% in size
Target sequence (P35462 whole entry, looked up): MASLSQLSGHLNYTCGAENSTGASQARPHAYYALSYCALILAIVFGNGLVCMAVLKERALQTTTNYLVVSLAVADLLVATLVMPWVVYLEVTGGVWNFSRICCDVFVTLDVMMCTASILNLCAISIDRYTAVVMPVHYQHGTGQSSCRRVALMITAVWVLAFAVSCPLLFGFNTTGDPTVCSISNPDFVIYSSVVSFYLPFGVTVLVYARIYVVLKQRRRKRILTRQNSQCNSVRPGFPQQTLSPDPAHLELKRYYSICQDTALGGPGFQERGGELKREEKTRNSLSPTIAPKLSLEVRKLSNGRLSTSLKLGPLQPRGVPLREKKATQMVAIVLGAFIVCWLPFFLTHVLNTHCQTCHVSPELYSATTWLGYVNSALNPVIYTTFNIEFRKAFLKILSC
D2 ag-3 – qHTS of D3 Dopamine Receptor Agonist: D2 Dopamine Receptor B-arrestin Agonist Counterscreen; shares compounds with D2 ag-2; DiscoveRx PathHunter D2 beta-arrestin, luminescence, 90 min; response scale: percent relative to full dopamine signal; Potency, µM (titrated, usually from 76.9 µM), actives largely listed as activators; 2,300 compounds, 5.9% hits; also: nearly all actives have a fitted effect of over 70% in size
Large screens that a line does not name were inactive (follow-up assays come after a bar, where shown). Unless noted, calls follow the shape of the dose curve; as a rule, active = well fitted activation curve with a large enough effect; inconclusive = small, poorly fitted or top-dose-only effect; inactive = flat fitted curve, though single readings scatter.

Cc1ccc(C)c(Cn2c(C3CC(=O)N(c4ccccc4C)C3)nc3ccccc32)c1 (stereo not given)	none (no result: D2 ag-1, D2 antagonist, D2 PAM-2)
Cc1ccccc1-c1cc(C(=O)NCC2CC2)nn1CC1CC(c2cccc([N+](=O)[O-])c2)=NO1 (stereo not given)	none | D3 arrestin ag inactive | D2 ag-3 inactive
COc1ccc2cc3cc(C(=O)NCCN4CCc5ccccc5C4)sc3nc2c1	D2 ag-2 72.1 | D3 arrestin ag inactive | D2 ag-3 inconclusive
Cc1cc(C)nc(/N=C(\N)Nc2ccc(SC(F)F)cc2)n1	D2 ag-2 49.0 | D3 arrestin ag inactive | D2 ag-3 inactive
Cc1cc(NC(=O)COc2coc(CN3CCN(c4ccccc4)CC3)cc2=O)no1	none (no result: D2 antagonist, D2 PAM-1, D2 ag-2) | D3 arrestin ag inactive | D2 ag-3 inactive
O=C(N1CCN(c2ccccc2)CC1)C(F)(F)C(F)(F)F	none | D3 arrestin ag inactive | D2 ag-3 inactive
CCOC(=O)C1CCN(CC(O)COc2ccc(C(C)(C)CC)cc2)CC1 (stereo not given)	D2 antagonist 80.2, D2 ag-2 65.8 | D3 arrestin ag inactive | D2 ag-3 inconclusive
COCCN(Cc1ccco1)C(=O)C1CCCN(c2ncnc3c2nc2n3CCCCC2)C1 (stereo not given)	none | D3 arrestin ag inactive | D2 ag-3 inactive
CC(C)OCCCNC(=O)c1cc2c(-c3ccc(Cl)cc3)nn(C)c2s1	none (no result: D2 ag-1, D2 antagonist, D2 PAM-2)
Cc1cc(C(=O)NNC(=O)c2ccc(C(F)(F)F)cc2)no1	none | D3 arrestin ag inactive | D2 ag-3 inactive
c1ccc2c(C3OCC4(CCCC4)CO3)cccc2c1	none (no result: D2 antagonist, D2 PAM-1, D2 ag-2)
CCCOc1ccc(C2=NC(c3ccc(F)cc3)=Nc3ccc(OC)cc3N2)cc1	none (no result: D2 ag-1, D2 antagonist, D2 PAM-2)
COc1ccccc1N1CCN(C2CCN(C(=O)c3ccc(F)cc3)CC2)CC1	none | D3 arrestin ag inactive | D2 ag-3 inactive
CN(CC(=O)Nc1ccc(F)cc1)C(=O)Cn1c(=O)oc2ccccc21	none | D3 arrestin ag inactive | D2 ag-3 inactive
Cc1nn(CCC(=O)Nc2ccc(Cl)cc2)c(C)c1S(=O)(=O)N1CCCCC1	none (no result: D2 ag-1, D2 antagonist, D2 PAM-2)
Cc1cccc(NC(=O)CSc2nc3n[nH]c(C)c3c(=N)n2-c2cccc(Cl)c2)c1	none (no result: D2 ag-1, D2 antagonist, D2 PAM-2)
CCN(CC)c1ccc(-c2nc(-c3ccccc3C)no2)cc1[N+](=O)[O-]	none (no result: D2 ag-1, D2 antagonist, D2 PAM-2)
COc1ccc(CCC(C)NCc2ccccc2OC)cc1 (stereo not given)	none
Cc1ccc(C)c(N2CCN(C(=O)c3cc4c(=O)oc5ccccc5c4s3)CC2)c1	none (no result: D2 ag-1, D2 antagonist, D2 PAM-2)
CCc1cccc(-n2c(=O)c3cccnc3n2CC(=O)NCc2ccccc2Cl)c1	none (no result: D2 ag-1, D2 antagonist, D2 PAM-2)
CC(=O)Nc1ccc(SCCN2CC[C@@H](C)CCC2=O)cc1	none | D3 arrestin ag inactive | D2 ag-3 inactive
Cc1cc(OCc2cc(C(=O)NC3CCC3)no2)cc(C)c1Cl	D2 antagonist 43.0 | D3 arrestin ag inactive | D2 ag-3 inactive
COc1cccc(CNC(=O)CCC2CCCN(C(=O)c3cc(C4CC4)[nH]n3)C2)c1 (stereo not given)	D2 antagonist 63 | D3 arrestin ag inactive | D2 ag-3 inactive
C=CCn1c(SCc2cc(=O)n3cc(C)ccc3n2)nnc1-c1ccc(F)cc1	none
O=C1NCCCCC1NC1CC(=O)N(c2ccccc2)C1=O (stereo not given)	none (no result: D2 antagonist, D2 PAM-1, D2 ag-2)
COc1ccc(S(=O)(=O)Nc2cccc(N(C)S(C)(=O)=O)c2)cc1Br	none
Cc1ccc(N2CC(NC(=O)c3cccc(Cl)c3)CC2=O)cc1C (stereo not given)	none (no result: D2 ag-1, D2 antagonist, D2 PAM-2, D2 ag-2)

Compound activity deposited in PubChem BioAssay by National Center for Advancing Translational Sciences (NCATS).
